Assay results from PubChem BioAssay (EPA / NIEHS).
Records with an inconclusive call do not appear. Activity calls are given as the source filed them. How the source made its calls: active means hit-call score of the fitted dose curve at least 0.9, where 1 is the maximum; inconclusive means response in the unintended direction; inactive means score below 0.9.

Experiments:
[1] = biological target: Cellular tumor antigen p53 (Homo sapiens) (UniProt P04637); test: TOX21_p53_BLA_p2_ratio: Tox21 HCT-116 p53 Agonism Beta-lactamase Assay, Ratio, Phase 2 (AID 2283592)
In short: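 HCT-116 cells with p53-responsive beta-lactamase reporter, 4000 cells/well, preincubated 5 h, then compound in DMSO (217-fold dilution) for 16 h at 37C. CCF4-AM substrate 2 h at room temperature; 460/530 nm emission ratio fitted upward versus DMSO.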

[2] = TOX21_p53_BLA_p4_viability: Viability Assessment in the Tox21 HCT-116 p53 Agonism Beta-lactamase Assay, Phase 4 (AID 2283597);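 further: hits lower the luminescence signal meaning cytotoxicity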
In short: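 HCT-116 p53-bla cells, 4000/well, dosed after 5 h attachment and incubated 16 h at 37 °C, 5% CO2. Viability from CellTiter-Glo ATP luminescence after 30 min at room temperature, taken after the beta-lactamase read; loss of signal indicates cytotoxicity.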

[3] = biological target: Cellular tumor antigen p53 (Homo sapiens) (UniProt P04637); test: TOX21_p53_BLA_p5_ratio: Tox21 HCT-116 p53 Agonism Beta-lactamase Assay, Ratio, Phase 5 (AID 2283599)
In short: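 HCT-116 cells carrying a p53-inducible beta-lactamase reporter were seeded at 4000 cells/well and dosed after 5 h with compound in DMSO (217-fold dilution). After 16 h at 37C, CCF4-AM substrate was added for 2 h, and the 460/530 nm emission ratio was scored as gain-of-signal versus DMSO.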

[4] = TOX21_p53_BLA_p5_viability: Viability Assessment in the Tox21 HCT-116 p53 Agonism Beta-lactamase Assay, Phase 5 (AID 2283600)
In short: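 HCT-116 p53 beta-lactamase reporter cells, 4000/well, were exposed to compound (pin transfer, 217-fold dilution) for 16 hours at 37C. Cellular ATP was read by CellTiter-Glo luminescence after 30 min at room temperature.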

[5] = biological target: Cellular tumor antigen p53 (Homo sapiens) (UniProt P04637); test: TOX21_p53_BLA_p4_ratio: Tox21 HCT-116 p53 Agonism Beta-lactamase Assay, Ratio, Phase 4 (AID 2283601)
In short: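 HCT116 cells carrying an inducible beta-lactamase reporter were plated at 4000 cells/well, rested 5 h, then exposed to compounds in DMSO (217-fold dilution) for 16 h at 37C. CCF4-AM substrate was loaded 2 h at room temperature; 460/530 nm emission ratio scored gain-of-signal versus DMSO.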

[6] = biological target: Cellular tumor antigen p53 (Homo sapiens) (UniProt P04637); test: TOX21_p53_BLA_p3_ratio: Tox21 HCT-116 p53 Agonism Beta-lactamase Assay, Ratio, Phase 3 (AID 2283596)
In short: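 HCT116 p53-bla cells (4000/well) given compound in DMSO (217-fold dilution) after 5 h, incubated 16 h at 37C. CCF4-AM substrate 2 h at room temperature; 460/530 nm emission ratio, gain fitted against DMSO.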

Measured: outcome

Cellular tumor antigen p53 (Homo sapiens), sequence (P04637 whole entry, looked up): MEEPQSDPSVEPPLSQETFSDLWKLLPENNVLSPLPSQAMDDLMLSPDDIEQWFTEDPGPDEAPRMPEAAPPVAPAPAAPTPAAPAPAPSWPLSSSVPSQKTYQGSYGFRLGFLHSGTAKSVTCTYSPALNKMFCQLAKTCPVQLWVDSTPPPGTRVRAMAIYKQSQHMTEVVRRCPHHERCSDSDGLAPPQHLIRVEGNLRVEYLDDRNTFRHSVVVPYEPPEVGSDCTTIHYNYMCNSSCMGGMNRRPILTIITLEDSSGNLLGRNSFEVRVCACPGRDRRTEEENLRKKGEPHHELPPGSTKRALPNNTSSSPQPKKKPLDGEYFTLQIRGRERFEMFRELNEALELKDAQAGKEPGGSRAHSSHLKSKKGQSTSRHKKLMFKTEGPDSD

CC(C)=CC(C)(C)C
inactive: [1] | [2] | [3] | [4] | [5]

O=C(O)CCNC(=O)c1ccc(N=Nc2ccc(O)c(C(=O)O)c2)cc1
inactive: [1] | [2] | [3] | [5]

COc1ccc([C@@H]2CC(=O)c3c(O)cc(O[C@@H]4O[C@H](CO[C@@H]5O[C@@H](C)[C@H](O)[C@@H](O)[C@H]5O)[C@@H](O)[C@H](O)[C@H]4O)cc3O2)cc1O
inactive: [1] | [2] | [3] | [4] | [5]

CCc1ccc(CC)cc1
inactive: [1] | [2] | [3] | [4] | [5]

CCn1ccnc1CC1COc2ccccc2O1 (stereo not given)
inactive: [1] | [2] | [3] | [4] | [5]

CC(=O)NC(=O)c1ccccc1O
inactive: [1] | [2] | [3] | [4] | [5]

O=C1c2ccccc2C(=O)C1c1ccccc1
inactive: [1] | [6] | [5]

CCc1cccc(C)c1
inactive: [1] | [2] | [3] | [5]

CCN(CC)CCOC(=O)C1(c2ccccc2)CCCC1
inactive: [1] | [2] | [3]

CCCCCCCCCCCCCCCCCl
inactive: [1] | [2] | [3] | [4] | [5]

CC=C(Cl)Cl
inactive: [1] | [2] | [3] | [5]

COc1ccc(C(=O)NCc2ccc(OCCN(C)C)cc2)cc1OC
inactive: [1] | [2] | [3] | [5]

O=C(O)CC(=O)O
inactive: [1] | [6] | [5]

Nc1ccc2cc(S(=O)(=O)O)ccc2c1
inactive: [1] | [2] | [3] | [5]

Cc1cc(NC(=O)C2=C(O)c3ccccc3S(=O)(=O)N2C)no1
inactive: [1] | [2] | [3] | [4] | [5]

CC(C)(C)NCC(O)COc1cccc2c1C[C@H](O)[C@H](O)C2 (stereo not given in full)
inactive: [1] | [3] | [4] | [5]

CCCn1cc[n+](C)c1C
inactive: [1] | [3]

CO[C@]1(NC(=O)CSC(F)F)C(=O)N2C(C(=O)O)=C(CSc3nnnn3CCO)CO[C@H]21
inactive: [1] | [3]

S=C=Nc1ccc(N=C=S)cc1
inactive: [1] | [3] | [4] | [5]

CC(C)=CCC[C@@](C)(O)[C@H]1CC=C(C)CC1
inactive: [1] | [3]

CC1CCCC(=O)C1=O (stereo not given)
inactive: [1] | [2] | [4] | [5]

CC1=C(C(=O)O)N2C(=O)[C@@H](NC(=O)[C@H](N)c3ccccc3)[C@H]2SC1
inactive: [1] | [3] | [4]

OC(CCCN1CCCCC1)(c1ccccc1)c1ccccc1
inactive: [1] | [2] | [4]

C=CC(=O)OCCOCC(CC)(COCCOC(=O)C=C)COCCOC(=O)C=C
inactive: [1] | [3] | [4] | [5]

COc1ccc2cc([C@H](C)CO)ccc2c1
inactive: [1] | [3] | [4] | [5]

CCCCCCCCCCCCCCCCOP(=O)([O-])OCC[N+](C)(C)C
inactive: [1] | [3]

CC(CO)CO
inactive: [1] | [2] | [5]

CC(C)(C)NCCO
inactive: [1] | [2] | [4] | [5]

COc1cc(S(C)=O)ccc1-c1nc2ncccc2[nH]1 (stereo not given)
inactive: [1] | [3] | [4] | [5]

O=C(NCCc1c[nH]c2ccccc12)c1cccnc1
inactive: [1] | [3] | [4] | [5]

O=CC1CC=CCC1 (stereo not given)
inactive: [1] | [2] | [4] | [5]

CN(C)Cc1ccccc1
inactive: [1] | [3] | [4] | [5]

C=C(C)C(=O)OCCCCCCOC(=O)C(=C)C
inactive: [1] | [3] | [4]

O=C(O)CCS
inactive: [1] | [2] | [4] | [5]

CC(=O)NC[C@H]1CN(c2ccc(N3CCOCC3)c(F)c2)C(=O)O1
inactive: [1] | [3] | [4] | [5]

CN(CC(=O)N1CCOCC1)Cc1c(Cl)cccc1NC(=O)c1ccccc1
inactive: [1] | [2] | [4] | [5]

C1CCc2nnnn2CC1
inactive: [1] | [3] | [4]

CCCn1c(=O)[nH]c(=O)c2[nH]cnc21
inactive: [1] | [2] | [4] | [5]

CCCN(CC)C(CC)C(=O)Nc1c(C)cccc1C (stereo not given)
inactive: [1] | [3] | [4]

CC1(C)O[C@@H]2C[C@H]3[C@@H]4CCC5=CC(=O)C=C[C@]5(C)[C@H]4[C@@H](O)C[C@]3(C)[C@]2(C(=O)CO)O1
inactive: [1] | [3] | [4]

COc1cc2nc(N3CCN(C(=O)c4ccco4)CC3)nc(N)c2cc1OC
inactive: [1] | [3]

O=C(C(=O)c1ccc(Br)cc1)c1ccc(Br)cc1
inactive: [1] | [3]

CN(C)CC[C@@H](c1ccc(Cl)cc1)c1ccccn1
inactive: [1] | [2] | [3] | [5]

CC(COc1ccccc1)NN (stereo not given)
inactive: [1] | [2] | [5]
